This is a sample that favours compounds with a hit; in the whole collection about 1.3% have one here.
AmpC inh no detg = qHTS Inhibitors of AmpC Beta-Lactamase (assay without detergent); AmpC nitrocefin hydrolysis, absorbance 480 nm, 0.0001% Triton; hit rate 0.52% among 330,000; Potency, µM (top dose mostly 57.1 µM), actives largely listed as inhibitors; further: nearly all actives have a fitted effect of over 20% in size
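20 mM phosphate pH 7.0 + 0.01% (detergent screen) or 0.0001% Triton X-100; 5.3 nM AmpC reagent; cpd preinc 15 min RT; nitrocefin (800 uM stock) to start; A480 q20 s × 4 min; Activity was normalised to no-enzyme and no-compound control wells.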
FBPA Giardia inh = qHTS Assay for Inhibitors of Fructose-1,6-bisphosphate Aldolase from Giardia Lamblia; A8B2U2; purified Giardia FBPA; Potency, µM (top dose mostly 59.6 µM), usual class: inhibitors; hit rate 0.71% among 290,000; AID 2451, 2010; further: nearly all actives have a fitted effect of over 55% in size
Target sequence (A8B2U2 whole entry, looked up): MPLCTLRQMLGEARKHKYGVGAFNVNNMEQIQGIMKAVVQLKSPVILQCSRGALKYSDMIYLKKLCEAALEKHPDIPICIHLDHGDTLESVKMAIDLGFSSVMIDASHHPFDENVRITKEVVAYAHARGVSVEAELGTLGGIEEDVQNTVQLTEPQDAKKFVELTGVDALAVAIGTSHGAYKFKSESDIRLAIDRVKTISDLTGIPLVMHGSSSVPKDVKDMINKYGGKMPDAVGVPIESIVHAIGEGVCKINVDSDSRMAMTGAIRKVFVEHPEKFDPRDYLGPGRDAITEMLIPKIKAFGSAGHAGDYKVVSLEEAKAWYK
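Giardia FBPA (40 nM reagent) was preincubated 10 min at RT with compound (up to 57.5 uM final), then substrate plus GAPDH/TPI/NAD/arsenate coupling system with diaphorase/resazurin was added; resorufin fluorescence (525/598 nm) was read after 20 min.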
AmpC detergent = qHTS Inhibitors of AmpC Beta-Lactamase (assay with detergent); P00811; AmpC hydrolysis of nitrocefin, absorbance 480 nm, 0.01% Triton; Potency, µM (highest dose often 114 µM), actives largely listed as inhibitors; hit rate 0.041% among 370,000; AID 485294, 2010; further: nearly all actives have a fitted effect of over 25% in size
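AmpC (5.3 nM in the dispensed reagent) in 20 mM phosphate pH 7.0 with 0.01% (detergent screen) or 0.0001% Triton X-100 was preincubated with compounds for 15 min at room temperature. Nitrocefin was then added from an 800 uM solution, and hydrolysis was followed at 480 nm.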
AMA1 RON2 block = qHTS for Inhibitors of AMA1-RON; Towards Development of Antimalarial Drug Lead: Primary Screen. Plasmodium falciparum AMA1 (3D7) - RON2 peptide interaction. AlphaScreen AMA1-biotinylated RON2 peptide binding. Potency, µM (series often up to 58.2 µM), actives largely listed as inhibitors. hit rate 0.2% among 360,000; further: nearly all actives have a fitted effect of over 45% in size
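AMA1 (3D7) with his tag at 25 nM final met compounds first, then biotinylated RON2 peptide at 25 nM; detection used donor plus acceptor beads, 10 µg/mL apiece, read by AlphaScreen after 30 min at room temperature.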
LmPK inhibitor = qHTS Assay for Inhibitors of Leishmania Mexicana Pyruvate Kinase (LmPK). Q27686. purified LmPK, Kinase-Glo ATP luminescence, 1 h. Potency, µM (top dose mostly 57.5 µM), actives largely listed as inhibitors. hit rate 0.37% among 290,000
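Purified LmPK (0.1 nM) with 0.5 mM PEP and 0.1 mM ADP in imidazole buffer pH 7.2 with MgCl2/KCl, 1 h at room temperature. ATP formed was read by luciferase luminescence and normalized to no-enzyme and uninhibited controls.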
Each line names hits and unclear results; the compound was inactive in the other large screens. The call rests on the fitted dose curve; in most records, active means well fitted curve in the direction sought with a large enough effect; inconclusive means small, poorly fitted or top-dose-only effect, or another doubt; inactive means no such curve, though single readings can be large; an effect the other way counts as inactive or inconclusive.

Cc1cccc(NC2=C(NC(=O)c3ccccc3)C(=O)c3ccccc3C2=O)c1	FBPA Giardia inh inconclusive, AMA1 RON2 block inconclusive, LmPK inhibitor 3.5µM
Nc1sc(-c2ccccc2)cc1-c1n[nH]c(=S)n1C1CCCCC1	none
COc1ccc(CNCCC(c2ccc(OC(C)C)cc2)c2ccccc2OC)cc1 (configuration not stated)	none
O=C1c2cccnc2-c2ncccc21	AmpC detergent inconclusive
CC/C=C/[C@@H](c1ccccc1)[C@H](C)C(O)CC(=O)SC(C)(C)C (some centres not stated)	none (no result: AmpC inh no detg, AmpC detergent, AMA1 RON2 block, LmPK inhibitor)
O=C(Cc1cccc2ccccc12)N/N=C/c1ccc(OC(=O)/C=C/c2ccco2)cc1	AmpC inh no detg 35µM, AmpC detergent inconclusive
O=C(Nc1cccc(C(=O)Nc2ccc(Br)cc2)c1)c1ccccc1	AmpC inh no detg 32µM
CCSc1nc(-c2ccccc2)c(C#N)c(=O)[nH]1	AmpC inh no detg 2.2µM
N#CC(=C1C=C(Br)C(=NO)C=C1Cl)c1ccc(Cl)cc1	AMA1 RON2 block 20µM (no result: AmpC inh no detg, FBPA Giardia inh, AmpC detergent, LmPK inhibitor)
O=C(Nc1ccc(Nc2ccccc2)cc1)c1ccc(Br)cc1	AmpC detergent inconclusive
Cc1cccc(NC(=O)CSc2nnc(-c3ccco3)c(-c3ccco3)n2)c1C	AmpC inh no detg inconclusive, FBPA Giardia inh inconclusive, AMA1 RON2 block inconclusive
O=C(C1CCCN(S(=O)(=O)c2cccs2)C1)N1CCN(c2ccccc2F)CC1 (configuration not stated)	none (no result: AmpC inh no detg, FBPA Giardia inh, AMA1 RON2 block, LmPK inhibitor)
CC1(C)OCC(CSC2=C(SCC3COC(C)(C)O3)C(=O)c3ncccc3C2=O)O1 (configuration not stated)	FBPA Giardia inh 1.8µM (no result: AmpC inh no detg, AmpC detergent, AMA1 RON2 block, LmPK inhibitor)
O=C(NC1=C(NC2CCS(=O)(=O)C2)C(=O)c2ccccc2C1=O)c1ccccc1 (configuration not stated)	FBPA Giardia inh 1.3µM
CC(C)(C)c1ccc(-c2n[nH]c(=S)n2C2CCCC2)cc1	LmPK inhibitor 10µM
O=C(Nc1ccccc1F)c1ccc(CSc2ncccn2)cc1	AmpC detergent inconclusive, LmPK inhibitor 16µM
Cc1cc(NC(=O)c2ccccc2)sc1C	LmPK inhibitor 13µM (no result: AmpC inh no detg)
O=C(NC1=C(Nc2ccc(Cl)cc2)C(=O)c2ccccc2C1=O)c1ccccc1	FBPA Giardia inh inconclusive, LmPK inhibitor inconclusive
Cc1cccc(C(=O)Nc2cccc(NC(=O)c3ccccc3)c2)c1	AmpC inh no detg 22µM
Cc1cccc(NC(=O)CSc2nnc(-c3ccco3)c(-c3ccco3)n2)c1	AmpC inh no detg 16µM, FBPA Giardia inh inconclusive, AMA1 RON2 block inconclusive
O=C(Nc1ccccc1)c1ccc(CSc2ncccn2)cc1	none
O=C(c1ccco1)N1CCN(C(=O)c2cn(-c3ccccc3)nc2-c2ccccc2)CC1	AmpC detergent inconclusive (no result: FBPA Giardia inh, LmPK inhibitor)
Cn1c(-c2ccc(C(C)(C)C)cc2)n[nH]c1=S	none
CC1(C(=O)NCc2cccc(C(F)(F)F)c2)CCN1C1Cc2ccccc2C1 (configuration not stated)	none (no result: AmpC inh no detg, FBPA Giardia inh, AmpC detergent, LmPK inhibitor)
CN(C)S(=O)(=O)c1ccc(NC(=O)CSc2nnc(-c3ccco3)o2)cc1	none (no result: FBPA Giardia inh, AmpC detergent, LmPK inhibitor)
CC(C)CCC(CC(C)O)c1n[nH]c(=S)n1-c1ccccc1 (configuration not stated)	LmPK inhibitor 10µM
COc1ccccc1S(=O)(=O)N(C)C[C@@H]1OCc2cnnn2CCCC(=O)N([C@H](C)CO)C[C@@H]1C	none (no result: AmpC inh no detg, FBPA Giardia inh, AmpC detergent, LmPK inhibitor)
O=C(Cc1cccc2ccccc12)N/N=C/c1ccc(F)cc1	none
Cc1cc(C)cc(OCCn2c(C3CC(=O)N(c4ccccc4Cl)C3)nc3ccccc32)c1 (configuration not stated)	none (no result: FBPA Giardia inh, AMA1 RON2 block, LmPK inhibitor)
Cc1ccc(OCCn2c(C3CC(=O)N(Cc4ccccc4)C3)nc3ccccc32)cc1 (configuration not stated)	AmpC inh no detg 45µM, AmpC detergent inconclusive
S=c1[nH]nc(-c2cccs2)n1C1CCCCC1	FBPA Giardia inh inconclusive, AmpC detergent inconclusive, LmPK inhibitor 3.5µM
CC(C1CC2CCC1C2)n1c(-c2cccs2)n[nH]c1=S (configuration not stated)	LmPK inhibitor 5µM
COc1ccccc1C(CCNCc1ccc(N(C)C)cc1)c1ccc(OC(C)C)cc1 (configuration not stated)	AMA1 RON2 block 8.9µM
